Bioassay records (PubChem)
The list is not random: actives were taken first. Their share in the collection is about 3.5%.
MITF primary: blocks human microphthalmia-associated transcription factor. AlphaScreen MITF homodimerization, bead proximity signal. inhibition, % at 2.6 µM. 0.91% of 650,000 active; in the data active means inhibition above about 50%;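 further: 0% = vehicle wells with protein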
Target sequence (O75030 whole entry, looked up): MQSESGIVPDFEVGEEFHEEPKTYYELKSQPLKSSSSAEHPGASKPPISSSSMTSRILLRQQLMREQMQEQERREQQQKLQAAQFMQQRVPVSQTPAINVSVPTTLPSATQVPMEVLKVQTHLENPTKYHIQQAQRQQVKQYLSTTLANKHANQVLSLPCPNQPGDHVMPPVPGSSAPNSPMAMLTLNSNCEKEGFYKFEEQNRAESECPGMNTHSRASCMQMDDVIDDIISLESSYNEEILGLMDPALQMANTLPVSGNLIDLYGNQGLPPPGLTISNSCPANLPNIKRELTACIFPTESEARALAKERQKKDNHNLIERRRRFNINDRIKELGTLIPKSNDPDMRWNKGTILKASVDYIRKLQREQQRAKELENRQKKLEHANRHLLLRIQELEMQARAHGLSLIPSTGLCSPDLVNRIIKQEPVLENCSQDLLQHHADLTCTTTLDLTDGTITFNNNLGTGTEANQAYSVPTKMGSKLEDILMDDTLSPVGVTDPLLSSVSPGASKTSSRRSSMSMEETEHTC
TEAD-YAP inh: TEAD-YAP interaction inhibition; HEK-TIYL cells, TEAD-Gal4/YAP UAS-luciferase luminescence; inhibition, % at 9.12 µM; 1.4% of 640,000 active; AID 1259422; in the data active means inhibition above about 32%;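 further: 0% = median of test compound wells and 100% = reference inhibitor wells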
FBW7 activator: activators of human E3 ligase FBW7 | Q969H0 | AlphaScreen FBW7–phospho-cyclin E peptide binding, activator screen | normalized activity (activation), % at 26.1 µM | 0.13% of 650,000 active | AID 1259310; in the data active means normalized activity above about 1.9%;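 further: purified mutant Fbw7 with reduced substrate affinity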
GPR151 ag: human GPR151 activation | Q8TDV0 | PathHunter beta-arrestin GPR151 cells, luminescence | activation, % at 11.2 µM | 1% of 650,000 active | AID 1508602; in the data active means activation above about 4.9%;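 further: 0% = median of compound wells and 100% = cells with positive control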
* hit, by the source's call.

SMILES | MITF primary | TEAD-YAP inh | FBW7 activator | GPR151 ag
Cc1cccc(Cc2cnc(NC(=O)CCc3ccc(C)o3)s2)c1 | 14.4 | 32.2* | 0.3 | 0.2
C(=Nc1ccc(N2CCOCC2)cc1)c1ccccc1 | 14.0 | 65.2* | -1.0 | -0.3
O=C(Nc1ccc(Cl)c(Cl)c1)c1ccc(F)c(S(=O)(=O)NC2CC2)c1 | 3.7 | 8.0 | -0.1 | -0.6
COc1ccc(C(=O)n2nc(N)c3cc4ccc(C)cc4nc32)cc1OC | -3.8 | -9.5 | 0.0 | 0.2
COc1ccc(S(=O)(=O)Nc2cc3c(C(C)=O)c(C)oc3c3ccccc23)cc1 | -3.1 | 68.7* | -0.4 | 3.1
COc1ccc(CNC(=O)c2sc3nc(-c4cccs4)ccc3c2N)cc1 | 1.4 | 4.4 | 1.3 | 0.3
COC(=O)c1cc(NC(=O)CCS(=O)(=O)c2ccc(OC)cc2)cc(C(=O)OC)c1 | 4.9 | 3.7 | 0.0 | 0.9
O=c1c(Cl)c(Cl)cnn1-c1ccc(Cl)c(C(F)(F)F)c1 | 3.8 | 85.7* | 0.1 | 2.3
COc1ccccc1/C=C(\NC(=O)c1ccccc1)C(=O)Nc1cccc(O)c1 | 20.4 | 40.5* | 0.1 | -1.7
O=C(/C=C/Nc1ccccc1F)c1cccs1 | 10.5 | 38.2* | 0.0 | -1.2
O=C(c1cc2ccccc2o1)c1cnc2ccccn12 | 6.3 | 39.5* | 0.1 | -10.5
Cc1ccc(-c2nc3cc(N)ccc3o2)cc1Cl | -1.9 | -0.3 | 0.9 | -6.3
Cc1cc(C)nc(-n2ncc(Cl)c(Cl)c2=O)n1 | 9.0 | 86.0* | 0.3 | -1.2
CN1CCN(c2ccc(-c3nc4ccc(C(=O)NCCO)cc4s3)cc2)CC1 | -6.7 | 67.0* | 0.0 | -1.2
O=C1C(Cl)=C(Nc2ccccc2O)C(=O)N1c1ccccc1 | 8.7 | -27.7 | -0.3 | -0.2
CCN(C1=C(N2CCCC2)C(=O)c2ccccc2C1=O)c1ccccc1 | 69.3* | 0.0 | -1.0 | -0.8
CC(C)(C)NC(=O)NC(=O)COc1ccccc1C#N | 0.7 | 40.3* | -0.1 | -2.1
O=C(CSc1nc2cc(C(=O)NCC3CCCO3)ccc2c(=O)n1Cc1ccco1)NC1CCCC1 (centres undefined) | -2.6 | 11.1 | 0.0 | -0.5
CCc1cccc2c(/C=N/NC(=O)c3n[nH]c(=O)c4ccccc34)c[nH]c12 | 8.0 | 47.2* | 0.0 | -1.1
Cc1ccc(S(=O)(=O)N2CCN(c3c([N+](=O)[O-])nc(C)n3Cc3ccccc3)CC2)cc1 | 8.0 | -7.5 | -0.1 | -0.6
CC(=O)N1CCC(N(C(=O)Nc2cccc(Cl)c2C)C(C)C)CC1 | 4.0 | -0.5 | -0.1 | 0.5
Cc1ccc(C2CC(=O)C=C(O)C2)cc1 (centres undefined) | -2.9 | -1.4 | 0.1 | -0.6
NC(CO)C(=O)N/N=C/c1ccc(O)c(O)c1O (centres undefined) | 95.8* | -5.0 | -0.9 | -0.4
CN1Cc2cccc(C(=O)NC3(c4ccc(F)cc4)CCCC3)c2C1=O | 5.3 | 4.1 | 0.1 | -0.7
O=C(COc1ccc(Br)cc1Cl)Nc1ncn[nH]1 | -5.9 | 46.2* | -0.3 | -1.2
SMILES | MITF primary | TEAD-YAP inh | FBW7 activator | GPR151 ag
COc1ccccc1C(Nc1cc(C)ccn1)c1ccc2cccnc2c1O (centres undefined) | 23.6 | 83.8* | -0.3 | -0.5
O=C1C2C3CC(c4ccccc4)C(C3)C2C(=O)N1c1nccs1 (centres undefined) | -1.1 | 3.2 | 0.1 | -0.3
Cc1ccc(O)c(/C=N/NC(=O)CNC(=O)c2cccc(F)c2)c1 | 13.5 | -4.4 | -0.2 | 0.0
CN(C)c1ccc(-c2nc3cc(N)ccc3o2)cc1 | 13.4 | 79.2* | 0.5 | -8.2
CC(=O)N/N=C(\C)CC(=O)Nc1ccc2c(c1)OCCO2 | -1.3 | -2.2 | 0.1 | 0.2
COc1cccc(-c2nc3nc(C)c(CCC(=O)O)c(C)n3n2)c1 | 0.6 | 48.5* | -0.1 | -0.2
CCCc1ccc(-c2ccc(OC(=O)c3ccccc3Cl)cc2)nc1 | -1.8 | 70.5* | -0.1 | -2.2
CCCCN1/C(=C/c2ccc3ccccc3[n+]2CC)Sc2ccccc21 | 5.3 | 92.1* | -0.9 | 4.4
Cc1sc(NC(=O)CCCC(=O)O)c(C(N)=O)c1-c1ccccc1 | 1.0 | 45.3* | -0.1 | -0.4
O=C(N/N=C/c1c(O)ccc2ccccc12)c1ccc[n+](CCO)c1 | 89.5* | -5.3 | -0.9 | 0.6
COc1ccccc1/C=N/NC(=O)CCN1CCN(C)CC1 | 45.8 | 10.8 | -0.1 | 0.3
COC(=O)c1ccc(-c2nc3cc(N)ccc3o2)cc1 | -3.0 | 72.2* | 0.2 | -6.1
Cc1ccc2c(c1)c(=O)c1ccccc1n2CCCC(=O)Nc1ccccc1Br | -8.3 | 6.9 | 0.1 | 0.4
